Data published in publication PMC5540273 (PLoS ONE, 2017).

Each molecule was assayed on PRKD1. Conditions: concentration: 1 μM, replicates: in singlicate; n = 1.
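Further: KINOMEscan kinase panel screen.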

Compound | %Inh
COc1ccc(Nc2ncc(C#N)c(Nc3ccccc3C(N)=O)n2)cc1N1CCN(C)CC1.Cl [GSK1558669] | 93.1%
O=C(Nc1cccc(-c2nn3ncccc3c2-c2ccnc(Nc3cccc(C(F)(F)F)c3)n2)c1)c1c(F)cccc1F [GSK299495] | 16%
Cc1cccc(-c2nc(Nc3ccc4ncsc4c3)c3ccccc3n2)n1 [GW867588] | 98.7%
Cl.Nc1ncnc2occ(-c3ccc(NC(=O)Nc4cc(C(F)(F)F)ccc4F)cc3)c12 [SB-707548] | 0%
C[C@@H](Oc1cc(-n2cnc3ccc(NC(=O)NC(C)(C)C)cc32)sc1C(N)=O)c1ccccc1Cl [GSK346294] | 2%
c1ccc(-c2cc(-c3c[nH]nc3-c3ccccn3)ccn2)cc1 [GW576604] | 67%
Cc1nnc(-c2ccc3occ(-c4ccc(C(C)O)cc4)c3c2)o1 (centres unmarked) | 11%
CC(C)Oc1ccc2c(-c3ccnc(Nc4ccc(N5CCN(C)CC5)cc4)n3)cnn2n1 [GW696155] | 86%
NS(=O)(=O)c1cccc(-c2ccc3ncc(N4CCOCC4)nc3c2)c1 [GSK1535721] | 0%
Fc1ccc(-c2ncn(CCCN3CCOCC3)c2-c2ccccn2)cc1 [SB-211742] | 0%
CN(C1=C(c2ccccc2)C(=O)NC1=O)c1ccccc1 [SB-334860] | 0%
CCc1nc(-c2cccc(C)c2)c(-c2ccnc(NCc3ccccc3)c2)s1 | 0%
O=C(NCCNc1ccnc(Nc2ccc(F)cc2)n1)Nc1ccccc1F [GSK1379880] | 0%
O=c1cc(N2CCOCC2)nc2n(Cc3cccc(F)c3)ccn12 [GSK2297430] | 6%
CC(C)(C)n1cnc2c(N)ncnc21 [SKF-97359] | 0%
O=c1cc(N2CCOCC2)nc2n(Cc3cccc(C(F)(F)F)c3)ccn12 [GSK2297543] | 0%
Cc1cccc(Cn2ccn3c(=O)cc(N4CCOCC4)nc23)c1 [GSK2297542] | 13%
O=C(NCCNc1ccnc(Nc2ccc(F)cc2)n1)c1cc2ccccc2s1 [GSK1379874] | 5%

Compound | %Inh
Cn1ccc2ncnc(Oc3ccc(NC(=O)Nc4ccncc4)c(Cl)c3)c21 | 14%
COc1ccc(COc2cc(-n3cnc4ccccc43)sc2C(N)=O)cc1 [GSK1024304] | 0%
Cc1ccc(C(=O)NCC(N)=O)cc1-n1c(C)cc(OCc2ccc(F)cc2F)c(Br)c1=O | 23%
Cc1ccc(NC(=O)c2ccnc(N3CCN(C)CC3)c2)cc1-c1ccc(C(=O)NCC2CC2)cc1 [GW775604] | 0%
Fc1ccc(-c2nn3c(OCC(F)(F)F)cccc3c2-c2ccncc2)cc1 [GW514784] | 27%
Fc1ccc(-c2ncn(CCCN3CCOCC3)c2-c2cccnc2)cc1 [SB-211743] | 0%
O=C(NOCC1CC1)c1ccc(F)c(F)c1Nc1ccc(I)cc1Cl | 8%
O=C(Nc1n[nH]c2cc(-c3cccc(F)c3)ccc12)C1CC1 [SB-735464] | 0%
COc1ccc(Nc2nccc(N3CCC(NC(=O)Nc4cccc(C(C)=O)c4)C3)n2)cc1 (centres unmarked) [GSK1379731] | 0%
N#Cc1ccc(-c2cc(-c3c[nH]nc3-c3ccccn3)ccn2)cc1 [GW693028] | 63%
COC(=O)Nc1nc2cc(Oc3ccc(NC(=O)Nc4cc(F)ccc4F)cc3)ccc2[nH]1.Cl [GW701424] | 0%
O=c1cc(N2CCOCC2)nc2n(Cc3cccc4ccccc34)ccn12 [GSK2333389] | 0%
c1ccc(-c2n[nH]cc2-c2ccnc3ccccc23)nc1 [GW271431] | 1%
Nc1nccc(-c2c(-c3ccc(F)cc3)ncn2C2CCN(CC(F)(F)F)CC2)n1 [SB-236560] | 0%
NCC(NC(=O)c1cc(-c2cn[nH]c2)c(-c2ccnc3[nH]ccc23)s1)c1ccccc1.O=C(O)C(F)(F)F.O=C(O)C(F)(F)F (centres unmarked) [GSK1325775] | 0%
Cc1c2ccc(N(C)c3ccnc(Nc4cccc(S(N)(=O)=O)c4)n3)cc2nn1Cc1ccccc1.Cl.Cl [GW787226] | 0%
COc1ccc(S(=O)(=O)NC2CCN(c3cc(C)nc(Nc4cccc(C#N)c4)n3)CC2)cc1.O=C(O)C(F)(F)F [GSK1653539] | 60%
